Assay results: PubChem BioAssay (NCI)
About 83,000 compounds went through this panel and 20% of them were active in at least one assay; those are over-represented in the sample as a whole.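 Negative percent growth values reflect cell death: -40 means 40% of the cells present at the start died, and -100 means all died.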 Activity calls are given as the source filed them. The calls were made as follows: active = growth percent below 10; inactive = the rest.

Key:
Experiment in all cases: NCI-60 one-dose screen, 48 h (100 = growth as untreated, 0 = no growth, -100 = all killed)
Settings in all cases: 10 µM unless noted
[1] = test system: DU-145 prostate
[2] = test system: K-562 leukemia
[3] = test system: MALME-3M melanoma
[4] = test system: MDA-MB-231 breast
[5] = test system: RXF 393 renal
[6] = test system: SF-268 CNS
[7] = test system: SF-295 CNS
[8] = test system: SF-539 CNS
[9] = test system: UACC-257 melanoma
[10] = test system: M14 melanoma

Measured: growth

COc1ccc(N/N=C/c2cn(-c3ccc(C(=O)O)cc3)nc2-c2cc3ccccc3oc2=O)cc1
inactive: [1] 84.2% | [2] 11.3% | [3] 109% | [4] 77.9% | [5] 111% | [6] 68.5% | [7] 22.5% | [8] 50% | [9] 88.9% | [10] 42.3%

C#CCOc1ccc2nc(CCl)c(Cl)c(Nc3cccc(C(F)(F)F)c3)c2c1
inactive: [1] 72% | [2] 38.8% | [3] 59.5% | [4] 55% | [5] 84.1% | [6] 85.3% | [7] 88% | [8] 104% | [9] 93.7% | [10] 81.4%

CC[C@H](Nc1nc(N)nc(C)c1C#N)c1nc2cccc(CN(C)c3ncc(C(=O)NO)cn3)c2c(=O)n1-c1ccccc1
active: [2] 8.69% | [3] 8.44% | [4] -12.6% | [5] -61% | [7] -8.31% | [8] 8.35% | [9] -20.8% | [10] 9.1%
inactive: [1] 18.5% | [6] 12.1%

C[N+]1=C(/C=C/c2ccccc2Cl)C(C)(C)c2ccccc21
inactive: [1] 94.5% | [2] 77.3% | [3] 98.4% | [4] 98% | [5] 89.2% | [6] 96.7% | [7] 103% | [8] 101% | [9] 92% | [10] 97.8%

O=C(CSc1nnnn1-c1ccccc1)Nc1ccc(Oc2ccccc2)cc1
inactive: [1] 111% | [2] 120% | [3] 133% | [4] 94.2% | [5] 111% | [6] 101% | [7] 100% | [8] 111% | [9] 96.2% | [10] 111%

Cn1c(C#N)ccc1-c1ccc(F)c(NC(=O)c2ccc(F)cc2)c1
inactive: [1] 94.3% | [2] 23.6% | [3] 91.2% | [4] 73.7% | [5] 85.3% | [6] 81.9% | [7] 68.8% | [8] 73.8% | [9] 107% | [10] 59.8%

COc1ccc(/C=N/NC(=O)Cn2c(-c3ccc(S(C)(=O)=O)cc3)nc3ccccc32)cc1
inactive: [1] 111% | [2] 98.9% | [3] 89% | [4] 95.8% | [5] 104% | [6] 102% | [7] 93.1% | [8] 96.4% | [9] 112% | [10] 92.1%

COc1ccc(CNc2ccc3nc(NC(=O)CN4CCCCCC4)sc3c2)cc1
inactive: [1] 99.2% | [2] 44.6% | [3] 96.3% | [4] 77.7% | [5] 97% | [6] 108% | [7] 83.8% | [8] 102% | [9] 86% | [10] 85.9%

Fc1ccc2[nH]cc(-c3nc(-c4c[nH]c5c(Cl)nccc45)cs3)c2c1
active: [9] -38.3% | [10] -5.3%
inactive: [1] 32% | [2] 11.8% | [3] 74.3% | [4] 13.7% | [5] 16.3% | [6] 67.2% | [7] 18.1% | [8] 41.1%

Nc1cc(Br)cc2c1[nH]c(=O)c1ccccc12
inactive: [1] 106% | [2] 92.5% | [3] 124% | [4] 102% | [5] 103% | [6] 106% | [7] 108% | [8] 112% | [9] 94.7% | [10] 114%

CCN(CC)CCOc1ccc(Nc2ncc3cc(-c4c(Cl)cccc4Cl)c(=O)n(CCOC)c3n2)cc1
inactive: [3] 10.6% | [7] 25.7% | [9] 12.9%
active: [1] -13.8% | [2] 5.78% | [4] -73.2% | [5] -64.4% | [6] -9.68% | [8] -75.7% | [10] -6.68%

Cc1cccc(NC(=O)Cn2cc(CN3CCN(c4ccnc5cc(Cl)ccc45)CC3)nn2)c1
inactive: [1] 106% | [2] 71.6% | [3] 92.5% | [4] 78.2% | [5] 90.7% | [6] 81.8% | [7] 93.7% | [8] 93.4% | [9] 105% | [10] 92.5%

Cc1c2ncccc2nc2[nH]c3ccc(OCCN(C)C)cc3c12
inactive: [1] 22.2% | [2] 17% | [3] 29.3% | [4] 30.3% | [5] 35.3% | [6] 30.8% | [7] 32% | [8] 38.5% | [9] 46.1% | [10] 19.4%

COc1ccc(C(=O)/C=C/c2ccccc2)cc1S(N)(=O)=O
inactive: [1] 41.7% | [3] 93.6% | [4] 71.5% | [5] 80.6% | [6] 63.3% | [7] 91.1% | [8] 60.2% | [9] 90.9% | [10] 82.8%
active: [2] 7.9%

CCn1cc(C(=O)N/N=C/c2cccc(F)c2)c(=O)c2cc(F)c(N3CCNC(C)C3)c(F)c21 (stereo not given)
active: [1] -87.5% | [2] -52.1% | [3] -67.4% | [4] -49.6% | [5] -21.6% | [8] -4.61% | [10] -7.07%
inactive: [6] 39.4% | [7] 75.7% | [9] 89%

Cc1ccc(C(=O)c2ccc(CC(=O)N/N=C/c3cccc(O)c3O)n2C)cc1
inactive: [1] 49.3% | [2] 30.4% | [3] 58.7% | [4] 45.3% | [5] 29.7% | [6] 37.2% | [7] 83.5% | [8] 33.8% | [9] 89.7% | [10] 28.5%

Cc1cc(NCCCNc2ccnc3cc(Cl)ccc23)nc(Nc2ccc(C(=O)N3CCCCC3)cc2)n1
active: [2] 0.0536% | [3] -90.5% | [4] -38.7% | [5] -63.9% | [7] -34% | [8] -75.1% | [9] -72.9% | [10] -68.3%
inactive: [1] 36.6% | [6] 10.2%

O=C(Nc1ncc(Cc2ccccc2)s1)c1sc2ccccc2c1Cl
inactive: [1] 17% | [2] 12.1% | [3] 51% | [4] 55.5% | [6] 52.1% | [7] 17.7% | [9] 54.6% | [10] 11.1%
active: [5] -5.07% | [8] -1.43%

OC1(c2ccccc2)c2ccccc2N(c2ccccc2)c2ccc(Cl)cc21 (stereo not given)
active: [1] -90.6% | [2] -11.4% | [3] -93.1% | [4] -77% | [5] -83% | [6] -72.4% | [7] -57.6% | [8] -82.6% | [9] -58.8% | [10] -79.5%

c1ccc(-c2nc3ccccc3[nH]2)c(OCCCCCOc2ccccc2-c2nc3ccccc3[nH]2)c1
active: [2] -11.6% | [8] 7.96%
inactive: [1] 39.9% | [3] 66.2% | [4] 70.5% | [5] 81.1% | [6] 55.1% | [7] 87.3% | [9] 71% | [10] 95.1%

COc1cc2c(cc1OCCCN1CCN(C(=S)SCCC(C#N)(c3ccccc3)c3ccccc3)CC1)N=C[C@@H]1CCCN1C2=O
active: [1] -100% | [2] -5.69% | [3] -89.3% | [4] -31.1% | [5] -92.9% | [6] -72.5% | [7] -14.2% | [8] -94.7% | [9] -45.5% | [10] -76.6%

COc1ccc(C(c2cc(OC)c(OC)c(OC)c2)N2CCCCC2)cc1 (stereo not given)
inactive: [1] 64.2% | [2] 18% | [3] 55.3% | [4] 53.1% | [5] 26% | [6] 47.2% | [7] 18.7% | [8] 27.7% | [9] 54.9% | [10] 23.3%

Nc1[nH]nc2nc(-c3ccccc3)n3c4ccccc4nc3c12
inactive: [1] 117% | [2] 106% | [3] 108% | [4] 97.9% | [5] 93.9% | [6] 107% | [7] 93.2% | [8] 103% | [9] 105% | [10] 99.5%

Cc1cccc(N2C(=O)/C(=C/C(Cl)=C/c3ccc([N+](=O)[O-])cc3)SC2=S)c1C
active: [2] 3.9% | [3] -8.54% | [4] -6.22% | [5] -33.6% | [8] -3.16%
inactive: [1] 27.3% | [6] 40.5% | [7] 22.3% | [9] 14.3% | [10] 22.5%

O=c1cc(CNc2cc(F)cc(F)c2)c2ccc(I)cc2[nH]1
inactive: [1] 38.4% | [3] 38.9% | [4] 60.6% | [5] 15.1% | [6] 46.9% | [7] 30.9% | [9] 53.4% | [10] 20%
active: [2] 9.97% | [8] -12.6%

O=C(Nc1ccccc1O)c1ccc(CNc2ccnc(C(F)(F)F)c2)cc1
inactive: [1] 59% | [2] 18.2% | [3] 22% | [4] 62.9% | [5] 80.6% | [6] 54.8% | [7] 36% | [8] 39.1% | [9] 46.4% | [10] 34%

COc1ccc(-c2cc(-c3cccnc3)nc3sc4c(N)c(C(C)=O)c(-c5ccccc5)nc4c23)cc1OC
inactive: [1] 80.9% | [2] 32.3% | [3] 93.3% | [4] 51.5% | [5] 50.1% | [6] 69.6% | [7] 48.7% | [8] 52.8% | [9] 92.3% | [10] 104%
